According to PubChem BioAssay AID1159580 (chemical genetic matrix, 2015):
Values joined by “and” are separate entries in the source; they are usually repeats but may differ in a detail not shown here. Equal entries are not always repeated. The campaign covered roughly 5,500 compounds. About 2,000 (36%) were called active. Another 18% or so got no clear call; they are omitted. Rule as the data show it: active = normalized growth mostly below about 0.91 (no sharp cut-off); inconclusive = no clear call, values can overlap the other calls; inactive = mostly above about 0.92. The list shows a part of the results.

Assay: chemical genetic growth profiling, strain panel (AID 1159580);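 also: tested at 20 µM; growth read once vehicle control cultures reached saturation at 30 °C; 1 = growth at the plate median or of vehicle wells; lower values mean less growth of the strain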
Conditions: S. cerevisiae deletion strains, growth OD
[1] = locus YAL040C, strain CLN3, active compounds read low
[2] = locus YCL061C, strain MRC1 (second series), active compounds read low
[3] = locus YER002W, strain NOP16, active compounds read low
[4] = locus YJR075W, strain HOC1, active compounds read low
[5] = locus YMR263W, strain SAP30, active compounds read low
[6] = locus YNL153C, strain GIM3, active compounds read low
[7] = locus YNL175C, strain NOP13, active compounds read low
[8] = locus YNL197C, strain WHI3, active compounds read low
[9] = locus YNL224C, strain SQS1, active compounds read low
[10] = locus YOR083W, strain WHI5 (second series), active compounds read low
[11] = locus YPL241C, strain CIN2, active compounds read low

Measured: normalized growth

N[C@@H](CC(=O)O)C(=O)O
inactive: locus YAL013W, strain DEP1, active compounds read low 1.01 | [1] 1.09 | [2] 1.01 | [3] 1.01 | [4] 1.01 | [5] 1 | [6] 1.02 | [7] 1 | [8] 1 | [9] 0.996 | [10] 0.955 | [11] 1.01

O=c1[nH]cnc2[nH]ncc12
inactive: locus YAL021C, strain ccr4, active compounds read low 1.01 | locus YAL026C, strain drs2, active compounds read low 1 | locus YAL030W, strain snc1, active compounds read low 0.985 | [1] 1.01 | locus YBL061C, strain skt5, active compounds read low 1 | locus YBR009C, strain hhf1, active compounds read low 1 | locus YBR021W, strain FUR4, active compounds read low 1.01 | locus YBR023C, strain chs3, active compounds read low 1 | locus YBR171W, strain sec66, active compounds read low 1.01 | locus YBR229C, strain ROT2, active compounds read low 1.01 | locus YBR231C, strain swc5, active compounds read low 1.02 | locus YBR279W, strain paf1, active compounds read low 1 | locus YCL011C, strain gbp2, active compounds read low 1.01 | locus YCL016C, strain dcc1, active compounds read low 1.01 | locus YCL029C, strain bik1, active compounds read low 1.02 | [2] 0.996 | locus YCL069W, strain vba3, active compounds read low 1.01 | locus YCR088W, strain abp1, active compounds read low 0.993 | locus YDL005C, strain med2, active compounds read low 0.998 | locus YDL035C, strain GPR1, active compounds read low 0.997 | locus YDL040C, strain nat1, active compounds read low 0.988 | locus YDL074C, strain BRE1, active compounds read low 0.996 | locus YDL101C, strain DUN1, active compounds read low 1.01 | locus YDL134C, strain PPH21, active compounds read low 0.993 | locus YDL185W, strain tfp1, active compounds read low 1.02 | locus YDL192W, strain arf1, active compounds read low 1.01 | locus YDR001C, strain nth1, active compounds read low 0.992 | locus YDR069C, strain doa4, active compounds read low 1.04 | locus YDR101C, strain arx1, active compounds read low 1 | locus YDR137W, strain rgp1, active compounds read low 0.993 | locus YDR159W, strain sac3, active compounds read low 1.02 | locus YDR162C, strain NBP2, active compounds read low 1.01 | locus YDR195W, strain ref2 0.958 | locus YDR297W, strain sur2, active compounds read low 1 | locus YDR318W, strain mcm21, active compounds read low 1.01 | locus YDR334W, strain swr1, active compounds read low 1.03 | locus YDR335W, strain msn5, active compounds read low 1.01 | locus YDR388W, active compounds read low 1.02 | locus YDR392W, strain spt3, active compounds read low 0.966 | locus YDR502C, strain sam2, active compounds read low 1.01 | locus YEL003W, strain gim4, active compounds read low 1.01 | locus YEL037C, strain rad23, active compounds read low 1.01 | locus YEL061C, strain CIN8 (second series), active compounds read low 1.02 | locus YEL061C, strain CIN8, active compounds read low 1 | [3] 1 | locus YER015W, strain faa2, active compounds read low 1.01 | locus YER016W, strain bim1, active compounds read low 0.97 | locus YER110C, active compounds read low 1.03 | locus YER111C, strain swi4, active compounds read low 1 | locus YER155C, strain BEM2 (second series), active compounds read low 1.01 | locus YER155C, strain BEM2, active compounds read low 1.01 | locus YER167W, strain BCK2, active compounds read low 0.999 | locus YFR010W, strain ubp6, active compounds read low 1.01 | locus YGL078C, strain dbp3, active compounds read low 1.01 | locus YGL086W, strain mad1, active compounds read low 1 | locus YGL167C, strain pmr1, active compounds read low 1.01 | locus YGL173C, strain kem1, active compounds read low 0.998 | locus YGL227W, strain vid30, active compounds read low 1.01 | locus YGL240W, strain doc1, active compounds read low 1.04 | locus YGL248W, strain PDE1, active compounds read low 1.01 | locus YGL253W, strain hxk2, active compounds read low 0.995 | locus YGR135W, strain pre9, active compounds read low 1.01 | locus YGR252W, strain gcn5, active compounds read low 0.989 | locus YHR013C, strain ard1, active compounds read low 0.968 | locus YHR027C, strain rpn1, active compounds read low 1 | locus YHR030C, strain SLT2, active compounds read low 1.01 and 0.983 | locus YHR079C, strain IRE1 (second series), active compounds read low 1.02 | locus YHR079C, strain IRE1, active compounds read low 1.04 | locus YHR094C, strain hxt1, active compounds read low 1.03 | locus YHR129C, strain ARP1, active compounds read low 1 | locus YHR142W, strain chs7, active compounds read low 0.998 | locus YHR200W, strain rpn10, active compounds read low 1.03 | locus YIL066C, strain RNR3, active compounds read low 1.01 | locus YIL073C, strain SPO22, active compounds read low 1.04 | locus YIL125W, strain kgd1, active compounds read low 1.02 | locus YIR030C, strain dcg1, active compounds read low 1.01 | locus YJL092W, strain hpr5, active compounds read low 1.01 | locus YJL095W, strain BCK1 (second series), active compounds read low 1.01 | locus YJL095W, strain BCK1, active compounds read low 1.02 and 1.03 | locus YJL115W, strain asf1, active compounds read low 1.02 | locus YJL129C, strain trk1, active compounds read low 1.01 | locus YJL134W, strain LCB3, active compounds read low 0.999 | locus YJL154C, strain vps35, active compounds read low 1.01 | locus YJL164C, strain tpk1, active compounds read low 0.981 | locus YJL166W, strain qcr8, active compounds read low 1.02 | locus YJL168C, strain set2, active compounds read low 1.02 | locus YJL187C, strain SWE1 (second series), active compounds read low 1.02 | locus YJL187C, strain SWE1, active compounds read low 1.01 | locus YJR043C, strain POL32, active compounds read low 0.988 | locus YJR066W, strain TOR1, active compounds read low 0.974 | [4] 1.01 | locus YKL009W, strain mrt4, active compounds read low 1.02 | locus YKL068W, active compounds read low 1.01 | locus YKL085W, strain MDH1 (second series), active compounds read low 1 | locus YKL085W, strain MDH1, active compounds read low 1 | locus YKL160W, strain elf1, active compounds read low 1 | locus YKR001C, strain vps1, active compounds read low 1.01 | locus YKR026C, strain gcn3, active compounds read low 1.06 | locus YKR091W, strain srl3, active compounds read low 0.999 | locus YLL001W, strain dnm1, active compounds read low 1.01 | locus YLL026W, active compounds read low 1 | locus YLL041C, strain sdh2, active compounds read low 0.987 | locus YLR027C, strain aat2, active compounds read low 1.01 | locus YLR039C, strain RIC1, active compounds read low 1 | locus YLR058C, strain SHM2, active compounds read low 1.01 | locus YLR102C, strain apc9, active compounds read low 1.02 | locus YLR113W, strain HOG1, active compounds read low 1.02 | locus YLR221C, strain rsa3, active compounds read low 1.01 | locus YLR258W, strain gsy2, active compounds read low 1 | locus YLR262C, strain YPT6 (second series), active compounds read low 1 | locus YLR262C, strain YPT6, active compounds read low 1.04 | locus YLR268W, strain sec22, active compounds read low 1.02 | locus YLR320W, strain mms22, active compounds read low 0.992 | locus YLR330W, strain CHS5, active compounds read low 1 | locus YLR342W, strain FKS1 (second series), active compounds read low 0.982 | locus YLR342W, strain FKS1, active compounds read low 1.02 | locus YLR357W, strain rsc2, active compounds read low 0.998 | locus YLR370C, strain arc18, active compounds read low 1.01 | locus YLR371W, strain rom2, active compounds read low 1.01 | locus YLR384C, strain iki3, active compounds read low 1 | locus YLR418C, strain cdc73, active compounds read low 1.01 | locus YML016C, strain PPZ1, active compounds read low 1.01 | locus YML032C, strain rad52, active compounds read low 1.01 | locus YML120C, strain ndi1, active compounds read low 1.02 | locus YML124C, strain tub3, active compounds read low 1.02 | locus YMR058W, strain fet3, active compounds read low 1.02 | locus YMR078C, strain ctf18, active compounds read low 1.02 | locus YMR125W, strain sto1, active compounds read low 0.998 | locus YMR129W, active compounds read low 1.01 | locus YMR205C, strain PFK2, active compounds read low 0.998 | locus YMR223W, strain ubp8, active compounds read low 1.01 | locus YMR231W, strain pep5, active compounds read low 1 | [5] 0.997 | locus YMR307W, strain GAS1, active compounds read low 1.02 and 1.01 | locus YNL067W, strain RPL9B, active compounds read low 1.02 | locus YNL071W, strain lat1, active compounds read low 1.02 | [6] 1.03 | [7] 1.01 | locus YNL183C, strain NPR1, active compounds read low 0.977 | [8] 1.01 | locus YNL209W, strain ssb2, active compounds read low 0.998 | [9] 0.994 | locus YNL233W, strain BNI4, active compounds read low 1.01 | locus YNL248C, strain rpa49, active compounds read low 1.04 | locus YNL250W, strain rad50, active compounds read low 1.01 | locus YNL271C, strain bni1, active compounds read low 1.02 | locus YNL298W, strain CLA4, active compounds read low 1.01 | locus YNL307C, strain MCK1, active compounds read low 1.03 | locus YNL322C, strain KRE1 (second series), active compounds read low 0.993 | locus YNL322C, strain KRE1, active compounds read low 1.01 | locus YNR049C, strain mso1, active compounds read low 1.02 | locus YNR052C, strain pop2, active compounds read low 1.02 | locus YOL006C, strain TOP1, active compounds read low 1.05 | locus YOL012C, strain htz1 0.934 | locus YOL147C, strain pex11, active compounds read low 1.01 | locus YOR001W, strain rrp6, active compounds read low 1.05 | locus YOR061W, strain CKA2, active compounds read low 1.01 | locus YOR069W, strain VPS5, active compounds read low 1 | locus YOR070C, strain gyp1, active compounds read low 0.996 | locus YOR080W, strain dia2, active compounds read low 1.02 | [10] 1.04 | locus YOR083W, strain WHI5, active compounds read low 1.05 | locus YOR106W, strain vam3, active compounds read low 1.03 | locus YOR136W, strain idh2, active compounds read low 1.02 | locus YOR144C, strain elg1, active compounds read low 1.01 | locus YOR184W, strain ser1, active compounds read low 1.01 | locus YOR231W, strain MKK1, active compounds read low 1.03 | locus YOR265W, strain rbl2, active compounds read low 1.01 | locus YOR270C, strain vph1, active compounds read low 1.08 | locus YOR290C, strain snf2, active compounds read low 0.993 | locus YOR316C, strain cot1, active compounds read low 1.01 | locus YPL051W, strain arl3, active compounds read low 1.01 | locus YPL078C, strain atp4, active compounds read low 1.03 | locus YPL106C, strain sse1, active compounds read low 1.01 | locus YPL240C, strain hsp82, active compounds read low 1 | [11] 1 | locus YPL256C, strain CLN2, active compounds read low 1 | locus YPR119W, strain clb2, active compounds read low 1.02 | locus YPR141C, strain kar3, active compounds read low 1.03 | locus YPR163C, strain tif3, active compounds read low 1.03 | locus YPR167C, strain met16, active compounds read low 1.02 | strain wtn01, active compounds read low 1
